Test results published in PubChem BioAssay.

Assay: Primary imaging screen for DUSP6 inhibitors that restore phospho-Erk in transfected HeLa cells, chemical complementation (AID 609)
Settings: HeLa MKP-3 transfected, phospho-Erk imaging KS statistic; measured here: nuclear pErk red intensity z-score; at 10 µM; stronger effect = higher value; cells stimulated with TPA for 15 min

Structure (SMILES) | z-score
Cc1nnc2n(-c3ccccc3)c(=O)c3c4c(sc3n12)CCCC4 | 0.377
Cc1c(NC(=O)c2ccc(=O)oc2)c(=O)n(-c2ccccc2)n1C | 0.431
Cc1nc2sc(C#N)c(N)c2c2c1CCCC2 | -1.05
Fc1ccc(-c2cnc[nH]2)cc1 | -1.47
CC(CCc1ccccc1)NCC(O)c1ccc(O)c(C(N)=O)c1 (centres undefined) | -0.807
CCOC(=O)c1ccc2nc(NC(NC(C)=O)(C(=O)OC)C(F)(F)F)sc2c1 (centres undefined) | -0.534
COc1cccc(N2C(=O)C(O)=C(C(C)=O)C2c2ccc(OC)c(OC)c2)c1 (centres undefined) | 0.653
CCCCOc1ccccc1C(=O)NCCCC(=O)O | 1.54
COc1ccc(CCn2c(=N)c(C#N)cc3c(=O)n4ccccc4nc32)cc1 | -0.629
O=C(NC1CCS(=O)(=O)C1)c1c(NC(=O)C2COc3ccccc3O2)sc2c1CCCC2 (centres undefined) | 0.35
Cc1nn(-c2ccccc2)c2c1C(=O)NC(=O)C(C)(C)C2 | 0.796
O=C(Nc1ccccn1)NC(C(F)(F)F)C(F)(F)F | 0.451
CCC(NC(=O)Nc1cc(OC)c(OC)c(OC)c1)(C(F)(F)F)C(F)(F)F | 0.038
COC(=O)C(NC(C)=O)(Nc1ccccn1)C(F)(F)F (centres undefined) | -0.0238
CC1(C)CNC(=O)c2sc(N3CCOCC3)nc2C1 | 1.71
CCN1CCc2c(C#N)c(N3CCCCC3)nc(NCc3ccccc3)c2C1 | -1.11
CCOC(=O)CNC(=O)Nc1ccccc1C(=O)OC | -0.382
CCn1nc(NC(=O)c2cccnc2)c2cc3ccccc3nc21 | -0.336
Cn1c(=O)n(Cc2ccccc2)c(=O)c2c1nc(NCC1CCCO1)n2Cc1ccccc1 (centres undefined) | -1.47
COc1ccc2c(c1)n([O-])c1c([n+]2=O)CCC1 | -1.59

Structure (SMILES) | z-score
COc1ccc2c(c1)[nH]c1c(=O)n(CC3CCCO3)cnc12 (centres undefined) | -1.36
CC(=O)c1c(OCC(=O)O)ccc2c(C)cc(=O)oc12 | -0.576
O=C1C2ON(c3ccccc3)C(c3cccnc3)C2C(=O)N1c1ccccc1 (centres undefined) | -0.133
CCCCCn1c2nc3ccccc3nc2c2c(=O)n(CC(C)C)cnc21 | 1.53
Cc1nc2c(o1)CCc1ccccc1C2O (centres undefined) | -1.98
Clc1ccc(-n2ncc3c(NCCCn4ccnc4)ncnc32)cc1 | 1.02
Nc1nnnn1/N=C/c1ccccn1 | -0.159
c1ccc(CN2CCN(c3ncnc4c3[nH]c3ccccc34)CC2)cc1 | -0.208
Cc1cc2c(c(=O)o1)C(Cc1ccccc1)C(C#N)=C(N)O2 (centres undefined) | 1.32
COc1cc(NC(=O)NC(C)(C(F)(F)F)C(F)(F)F)cc(OC)c1OC | 1.46
Cc1c(O)c(CN2CCCCC2)cc2c3c(c(=O)oc12)CCC3 | -0.433
CCOC(=O)c1[nH]c2ccc(Br)cc2c1NC(=O)CNC | 0.769
COc1ccc(CCn2c(=N)c(C(=O)NCc3ccco3)cc3c(=O)n4ccccc4nc32)cc1 | -1.15
CN(C)/C=C1\N=C(c2ccc(Cl)cc2Cl)OC1=O | -0.794
Cc1ccc(/C=N/n2nnnc2N)o1 | 0.0866
COc1ccccc1N=Cc1nc(-c2ccccc2)oc1OC(C)=O | 0.127
Cc1ccc2[nH]c3c(N4CCOCC4)ncnc3c2c1 | 0.577
CC(=O)C1=C(O)C(=O)N(c2ccc(C(=O)O)cc2)C1c1ccccc1 (centres undefined) | -0.179
COc1ccccc1Nc1ncnc2c1cnn2-c1cccc(C)c1 | 0.131
